In PubChem BioAssay (NCI):
Several values for one entry are separate records, joined by “and”; a condition that tells them apart may be missing. Identical values can stand only once. This is part of a sample that, as a whole, favours compounds with a hit. Of some 79,000 tested, about 15% had one in any assay. Activity calls are given as the source filed them. No stated cut-off is given here; in the data, active means growth inhibition above about 70%; inactive means the rest.

Assay: NCI Yeast Anticancer Drug Screen. Data for the cln2 rad14 strain (AID 165);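 further: 0% = growth equal to vehicle treated cultures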
Details: S. cerevisiae cln2 rad14 strain, at 5.0 µM (retest, dose inferred, filed as 0.5), hits give high values
Experimental: Growth inhibition of yeast strains with defined genetic alterations is measured as a screen for potential anti-cancer activity. Selected strains with alterations in DNA damage repair or cell cycle control were exposed to compounds and growth inhibition was measured relative to vehicle treated controls. The strain used in this assay is cln2 rad14

| SMILES | growth inhibition |
| --- | --- |
| CCCC(C)(COC(N)=O)COC(=O)NC1CC1 (stereo not given) | -2% (inactive) |
| O=C1c2ccccc2CCC1Br (stereo not given) | -18% (inactive) |
| C(=P(c1ccccc1)(c1ccccc1)c1ccccc1)[P+](c1ccccc1)(c1ccccc1)c1ccccc1.[Cl][Fe]([Cl])([Cl])[Br] | 98% (active) |
| Clc1ccccc1C#[C][Hg][C]#Cc1ccccc1Cl | 1% (inactive) |
| COC1OC(CO)C(O)C(O)[CH]1[Hg][Cl] (stereo not given) | 99% (active) |
| Clc1ccc2c(c1)C(c1ccccc1Cl)=NCC(SCCN1CCOCC1)=N2 | 45% (inactive) |
| CC(=O)O[C@@H]1[C@@H](O)[C@H]2O[C@@H]3C=C(C)C(=O)[C@@H](O)[C@]3(CO)[C@]1(C)[C@]21CO1 | 33% (inactive) |
| CC1=C[C@H]2O[C@H]3C[C@H]4OC(=O)/C=C\C=C\C(=O)OCC[C@@H](C)[C@H](O)C(=O)OC[C@@]2(CC1)[C@@]4(C)[C@]31CO1 | 98% (active) |
| [CH3][Sn]([CH3])([S]CCS(=O)(=O)O)[S]CCS(=O)(=O)O | -10% (inactive) |

Same assay, conditions: S. cerevisiae cln2 rad14 strain, at 50.0 µM (retest, dose inferred, filed as 5.0), hits give high values

| SMILES | growth inhibition |
| --- | --- |
| CCCC(C)(COC(N)=O)COC(=O)NC1CC1 (stereo not given) | -6% (inactive) |
| O=C1c2ccccc2CCC1Br (stereo not given) | 99% (active) |
| C(=P(c1ccccc1)(c1ccccc1)c1ccccc1)[P+](c1ccccc1)(c1ccccc1)c1ccccc1.[Cl][Fe]([Cl])([Cl])[Br] | 99% (active) |
| Clc1ccccc1C#[C][Hg][C]#Cc1ccccc1Cl | 29% (inactive) |
| COC1OC(CO)C(O)C(O)[CH]1[Hg][Cl] (stereo not given) | 99% (active) |
| Clc1ccc2c(c1)C(c1ccccc1Cl)=NCC(SCCN1CCOCC1)=N2 | 81% (active) |
| CC(=O)O[C@@H]1[C@@H](O)[C@H]2O[C@@H]3C=C(C)C(=O)[C@@H](O)[C@]3(CO)[C@]1(C)[C@]21CO1 | 92% (active) |
| CC1=C[C@H]2O[C@H]3C[C@H]4OC(=O)/C=C\C=C\C(=O)OCC[C@@H](C)[C@H](O)C(=O)OC[C@@]2(CC1)[C@@]4(C)[C@]31CO1 | 98% (active) |
| [CH3][Sn]([CH3])([S]CCS(=O)(=O)O)[S]CCS(=O)(=O)O | -12% (inactive) |

Same assay, conditions: S. cerevisiae cln2 rad14 strain, at 50.0 µM, hits give high values

| SMILES | growth inhibition |
| --- | --- |
| C=CCc1cc(C=C(C#N)C#N)cc(OC)c1O | 23.1% (inactive) |
| CCCC(C)(COC(N)=O)COC(=O)NC1CC1 (stereo not given) | 37.1% (inactive) |
| O=C1c2ccccc2CCC1Br (stereo not given) | 98.6% (active) |
| C(=P(c1ccccc1)(c1ccccc1)c1ccccc1)[P+](c1ccccc1)(c1ccccc1)c1ccccc1.[Cl][Fe]([Cl])([Cl])[Br] | 99.2% (active) |
| CS(=O)(=O)OC1C2CC(C1OS(C)(=O)=O)C(c1ccccc1)C2C(=O)O (stereo not given) | 12.2% (inactive) |
| O=C1/C(=C\c2cc3ccccc3c3ccccc23)N2CCC1CC2 | -7.35% (inactive) |
| CN1CCN(Cc2ccccc2)CC1CC#N (stereo not given) | -0.2% (inactive) |
| Cc1ccc(CCl)c(C)c1 | -39% (inactive) |
| Cc1cc2c(C(C)C)c(O)c(O)c(C=O)c2c(O)c1-c1c(C)cc2c(C(C)C)c(O)c(O)c(C=O)c2c1O | 47.6% (inactive) and 67.5% (inactive) |
| Clc1ccccc1C#[C][Hg][C]#Cc1ccccc1Cl | -4.95% (inactive) |
| CCCCCCCCCCBr | 25.1% (inactive) |
| COc1cc(CC(C)N)ccc1O (stereo not given) | -46.4% (inactive) |
| COC1OC(CO)C(O)C(O)[CH]1[Hg][Cl] (stereo not given) | 99.2% (active) |
| C=CCn1cc2c3c(cccc31)C1CC(C)CN(C)C1C2 (stereo not given) | 39.9% (inactive) |
| CCCCCCCCCCNP(=S)(NCCCCCCCCCC)c1ccccc1 | -19.8% (inactive) |
| NNC(=O)NC(=O)NN | -8.95% (inactive) |
| Clc1ccc2c(c1)C(c1ccccc1Cl)=NCC(SCCN1CCOCC1)=N2 | 82% (active) |
| CC(=O)O[C@@H]1[C@@H](O)[C@H]2O[C@@H]3C=C(C)C(=O)[C@@H](O)[C@]3(CO)[C@]1(C)[C@]21CO1 | 23.5% (inactive) |
| CC1=C[C@H]2O[C@H]3C[C@H]4OC(=O)/C=C\C=C\C(=O)OCC[C@@H](C)[C@H](O)C(=O)OC[C@@]2(CC1)[C@@]4(C)[C@]31CO1 | 90.3% (active) |
| COc1ccc(Cc2nccc3cc(OC)c(OC)cc23)cc1OC | -2.9% (inactive) and -11.6% (inactive) |
| [CH3][Sn]([CH3])([S]CCS(=O)(=O)O)[S]CCS(=O)(=O)O | -5.95% (inactive) |
| O=C(CN1CCOCC1)c1ccccc1 | 3.55% (inactive) and -42% (inactive) |
